Test results published in the supplement of paper PMC3898565.
± gives the uncertainty stated by the source.

Tested on: U87
Assay: cell viability relative to vehicle control; higher = less growth inhibition (less active)
Details: 10 µM; 72 h
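Also: viable cell number estimated from Alamar Blue fluorescence read at 560/90, part of a single-dose primary screen of an FDA-approved drug library.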

SMILES | cell viability [%]
O=C1c2cccc3c2[C@H](CCC3)CN1[C@@H]1CN2CCC1CC2 | 84.3 ± 1.7
CN(C)CCCSc1ccccc1NC(=O)/C=C/c1ccccc1 [Cinanserin] | 103.3 ± 0.66
Nc1c2c(nc3c1CCC3)CCCC2 | 97.1 ± 5.7
CC1(C)O[C@@H]2[C@@H](CO[C@@]3(COS(N)(=O)=O)OC(C)(C)O[C@@H]23)O1 | 129 ± 2
O=C1N(c2ccccc2)c2ccccc2C1(Cc1ccncc1)Cc1ccncc1 | 106 ± 2.1
Cc1cccc(Nc2ccncc2S(=O)(=O)NC(=O)NC(C)C)c1 | 124 ± 2.1
CO[C@H]1/C=C/O[C@@]2(C)Oc3c(C)c(O)c4c(O)c(c5c(nc6cc(C)ccn65)c4c3C2=O)NC(=O)/C(C)=C\C=C\[C@H](C)[C@H](O)[C@@H](C)[C@@H](O)[C@@H](C)[C@H](OC(C)=O)[C@@H]1C | 96.1 ± 1.3
O=c1c(O[C@@H]2O[C@H](CO)[C@H](O)[C@H](O)[C@H]2O)c(-c2ccc(O)c(O)c2)oc2cc(O)cc(O)c12 | 106 ± 1.8
COc1ccc(CC(C)NCC(O)c2ccc(O)c(NC=O)c2)cc1 (centres undefined) | 98.7 ± 1.3
Clc1ccc(CO/N=C(\Cn2ccnc2)c2ccc(Cl)cc2Cl)c(Cl)c1 | 103 ± 3.9
CCCCc1nc(Cl)c(CO)n1Cc1ccc(-c2ccccc2-c2nnn[nH]2)cc1 [LOSARTAN Potassium] | 107 ± 1.9
C[C@H](CCC(=O)O)[C@H]1CC[C@H]2[C@@H]3C(=O)C[C@@H]4CC(=O)CC[C@]4(C)[C@H]3CC(=O)[C@]12C | 103.4 ± 0.82
C[C@@H]1O[C@@H](OC[C@H]2O[C@@H](Oc3c(-c4ccc(O)c(O)c4)oc4cc(O)cc(O)c4c3=O)[C@H](O)[C@@H](O)[C@@H]2O)[C@H](O)[C@H](O)[C@H]1O | 91.89 ± 0.76
CCCc1c(OCCCCc2nnn[nH]2)ccc(C(C)=O)c1O | 104 ± 1.5
CCc1nn(CCCN2CCN(c3cccc(Cl)c3)CC2)c(=O)n1CCOc1ccccc1 [Nefazodone] | 100.5 ± 0.27
NC[C@H]1CC[C@H](C(=O)Oc2ccc(CCC(=O)O)cc2)CC1 | 104.6 ± 0.48
C#C[C@]1(O)CC[C@H]2[C@@H]3CCC4=CC(=O)CC[C@@H]4[C@H]3CC[C@@]21CC | 105.5 ± 0.58
NC1CCN(c2cccc(Cl)n2)CC1 | 97.7 ± 4
O=C1Nc2ccccc2/C1=C1/Nc2ccccc2C1=O [indirubin] | 99.6 ± 1.4
CC(C)C[C@H](NC(=O)[C@@H](O)[C@H](N)Cc1ccccc1)C(=O)O | 97.13 ± 0.56

SMILES | cell viability [%]
N#Cc1ccc(C(c2ccc(C#N)cc2)n2cncn2)cc1 | 103 ± 1.3
COc1cc(C[C@@H](CO)[C@H](CO)Cc2ccc(O)c(OC)c2)ccc1O | 96.4 ± 14
Cc1cccc(CCN2CCC(C(=O)c3ccc(NS(C)(=O)=O)cc3)CC2)n1 | 102.6 ± 0.96
CC(C)(C)NC(=O)[C@@H]1C[C@@H]2CCCC[C@@H]2CN1C[C@@H](O)[C@H](Cc1ccccc1)NC(=O)[C@H](CC(N)=O)NC(=O)c1ccc2ccccc2n1 | 96.4 ± 2.6
COC(=O)C1=C(C)NC(C)=C(C(=O)OC2CCCN(Cc3ccccc3)C2)C1c1cccc([N+](=O)[O-])c1 (centres undefined) | 104 ± 1.2
COc1cc(N)c(Cl)cc1C(=O)NC1CCN(CCCOc2ccc(F)cc2)CC1OC (centres undefined) [Cisapride] | 103.5 ± 0.4
CC1CNc2c(cccc2S(=O)(=O)N[C@@H](CCCNC(=N)N)C(=O)N2CC[C@@H](C)C[C@@H]2C(=O)O)C1 (some centres undefined) | 105 ± 2.8
O=C1CCc2ccc(OCCCCN3CCN(c4cccc(Cl)c4Cl)CC3)cc2N1 | 102 ± 1.1
CN(C)CCc1c[nH]c2ccc(Cn3cncn3)cc12 | 101 ± 4.5
Fc1ccc([C@@H]2CCNC[C@H]2COc2ccc3c(c2)OCO3)cc1 | 104.5 ± 1
Cc1ncc([N+](=O)[O-])n1CC(O)CCl (centres undefined) | 91.08 ± 0.44
O=C(c1ccccc1)c1ccc2n1CCC2C(=O)O (centres undefined) [Ketorolac Tromethamine] | 101.2 ± 0.98
Oc1ccc(C2CNCCc3c2cc(O)c(O)c3Cl)cc1 (centres undefined) | 103 ± 2.8
Nc1ccc2cn[nH]c2c1 | 108 ± 2.4
CN1CCN(c2nc3cc(C(F)(F)F)ccc3n3cccc23)CC1 | 111 ± 2
Cc1ncc([N+](=O)[O-])n1CC(C)O (centres undefined) [1-(2-Methyl-5-nitro-imidazol-1-yl)-propan-2-ol] | 102.9 ± 0.98
CO[C@@H]1[C@@H](O[C@@H]2O[C@H](C)[C@@H](O[C@H]3C[C@@](C)(O)[C@@H](OC(=O)CC(C)C)[C@H](C)O3)[C@H](N(C)C)[C@H]2O)[C@@H](CC=O)C[C@@H](C)[C@@H](O)/C=C/C=C/C[C@@H](C)OC(=O)C[C@H]1O | 102 ± 2.2
CN1[C@@H]2CC[C@H]1C[C@@H](OC(=O)c1c[nH]c3ccccc13)C2 | 105.3 ± 0.81
CCN(CC)CC1CCCCN1CC(=O)N1c2ccccc2C(=O)Nc2cccnc21 (centres undefined) | 110 ± 1.9
